# Results published in PubChem BioAssay (EPA / NIEHS).
# Inconclusive results are not listed. Calls of active or inactive are those of the source. The calls were made as follows, unless noted: active = hit-call score of the fitted dose curve at least 0.9, where 1 is the maximum; inactive = score below 0.9.
# Key:
# [1] = molecular target: X-box-binding protein 1 (Homo sapiens) (UniProt P17861); test: ATG_Xbp1_CIS: Attagene CIS-FACTORIAL HepG2 Assay for human X-box Binding Protein 1 (XBP1) (AID 2282972); conditions: HepG2 XBP1 cis-element reporter, Attagene multiplex; actives raise or lower the signal
# Sequence of X-box-binding protein 1 (Homo sapiens) (P17861 whole entry, looked up, the tested form may be a part): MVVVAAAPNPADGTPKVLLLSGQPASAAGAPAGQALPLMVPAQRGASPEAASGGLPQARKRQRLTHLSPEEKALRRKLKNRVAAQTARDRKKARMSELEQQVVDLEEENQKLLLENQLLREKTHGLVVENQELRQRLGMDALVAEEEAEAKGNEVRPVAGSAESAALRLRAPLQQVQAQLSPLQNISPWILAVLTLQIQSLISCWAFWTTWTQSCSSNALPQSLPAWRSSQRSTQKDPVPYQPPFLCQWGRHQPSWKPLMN
# Procedure, shortened: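 Read-out: fluorescent reporter mRNA fragments resolved by capillary electrophoresis after RT-PCR. Human HepG2 liver cells carried transfected cis-promoter reporter units and were exposed to chemicals for 24 hours. Gain or loss of signal fitted relative to DMSO baseline.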
# [2] = molecular target: Oxysterols receptor LXR-beta (Homo sapiens) (UniProt P55055); test: ATG_LXRb_TRANS: Attagene TRANS-FACTORIAL HepG2 Assay for human Liver X Receptor beta (LXRb) (AID 2282981; active = hit-call score of the fitted dose curve at least 0.9, where 1 is the maximum); conditions: HepG2 Attagene TRANS GAL4-LXRb reporter, mRNA
# Sequence of Oxysterols receptor LXR-beta (Homo sapiens) (P55055 whole entry, looked up, the tested form may be a part): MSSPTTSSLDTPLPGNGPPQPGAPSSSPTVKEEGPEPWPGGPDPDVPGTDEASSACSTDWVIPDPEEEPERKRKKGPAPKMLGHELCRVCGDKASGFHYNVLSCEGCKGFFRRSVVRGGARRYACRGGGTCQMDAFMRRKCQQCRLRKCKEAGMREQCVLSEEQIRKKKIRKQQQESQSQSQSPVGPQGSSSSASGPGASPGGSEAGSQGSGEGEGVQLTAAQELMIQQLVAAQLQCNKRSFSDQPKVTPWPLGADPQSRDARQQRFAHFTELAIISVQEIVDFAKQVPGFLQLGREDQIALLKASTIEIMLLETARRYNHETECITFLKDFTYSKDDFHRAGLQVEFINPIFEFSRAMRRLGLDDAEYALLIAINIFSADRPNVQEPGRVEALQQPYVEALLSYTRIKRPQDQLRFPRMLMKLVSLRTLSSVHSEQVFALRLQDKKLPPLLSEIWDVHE
# Procedure, shortened: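 Readout: fluorescent reporter mRNA fragments resolved by capillary electrophoresis after RT-PCR. System: transiently transfected human HepG2, exogenous LXRb-Gal4 chimera driving GAL4-UAS reporter, 24 h dosing. Activity fitted upward against DMSO baseline.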
# [3] = molecular target: Hepatocyte nuclear factor 4-alpha (Homo sapiens) (UniProt P41235); test: ATG_HNF4a_TRANS: Attagene TRANS-FACTORIAL HepG2 Assay for human Hepatocyte Nuclear Factor 4 alpha (HNF4a) (AID 2282982; active = hit-call score of the fitted dose curve at least 0.9, where 1 is the maximum); conditions: HepG2 HNF4a transactivation reporter, mRNA readout
# Sequence of Hepatocyte nuclear factor 4-alpha (Homo sapiens) (P41235 whole entry, looked up): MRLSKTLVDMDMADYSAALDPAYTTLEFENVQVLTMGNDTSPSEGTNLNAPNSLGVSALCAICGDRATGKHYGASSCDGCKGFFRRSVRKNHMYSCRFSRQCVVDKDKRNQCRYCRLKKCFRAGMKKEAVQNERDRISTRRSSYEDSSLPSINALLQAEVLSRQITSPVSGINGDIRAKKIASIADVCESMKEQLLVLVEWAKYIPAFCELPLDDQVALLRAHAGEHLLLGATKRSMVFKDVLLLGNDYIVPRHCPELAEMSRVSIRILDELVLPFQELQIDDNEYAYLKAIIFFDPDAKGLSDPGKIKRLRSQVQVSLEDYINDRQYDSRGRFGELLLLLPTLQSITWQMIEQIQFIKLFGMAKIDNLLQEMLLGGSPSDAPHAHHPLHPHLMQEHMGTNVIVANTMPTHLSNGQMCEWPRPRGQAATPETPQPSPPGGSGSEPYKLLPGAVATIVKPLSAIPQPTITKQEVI
# Procedure, shortened: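 Transient MRTU transfection of HepG2, 24 h dosing. Readout: reporter mRNA via RT-PCR + capillary electrophoresis, fluorescence; activity fit upward relative to DMSO control.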
# [4] = ATG_M_06_TRANS: Attagene TRANS-FACTORIAL HepG2 Assay for M06 Transcription Factor (Internal Marker) (AID 2282983; active = hit-call score of the fitted dose curve at least 0.9, where 1 is the maximum;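 also: reporter transcript level by RT-PCR then capillary electrophoresis fluorescence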); conditions: HepG2 Attagene TRANS M06 internal marker reporter
# Procedure, shortened: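 mRNA levels of a reporter transcript, quantified as FAM fluorescence on capillary electrophoresis, served as readout. HepG2 cells expressing exogenous GAL4-chimera reporter constructs were exposed for 24 h. Gain of signal over DMSO was evaluated.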
# [5] = ATG_M_32_TRANS: Attagene TRANS-FACTORIAL HepG2 Assay for M32 Transcription Factor (Internal Marker) (AID 2282984; active = hit-call score of the fitted dose curve at least 0.9, where 1 is the maximum;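 also: transcript level of a background control reporter unit measured by RT-PCR and capillary electrophoresis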); conditions: HepG2 Attagene TRANS M32 internal marker reporter
# Procedure, shortened: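 Read-out: fluorescent reporter cDNA fragments resolved by capillary electrophoresis after RT-PCR of total RNA. Transfected HepG2 cells were exposed to chemical for 24 h. Activity scored in the positive direction relative to DMSO.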
# [6] = molecular target: Nuclear receptor subfamily 4 group A member 2 (Homo sapiens) (UniProt P43354); test: ATG_NURR1_TRANS: Attagene TRANS-FACTORIAL HepG2 Assay for human Nuclear Receptor Related Protein 1 (NURR1) (AID 2282985; active = hit-call score of the fitted dose curve at least 0.9, where 1 is the maximum); conditions: HepG2 Attagene TRANS reporter, mRNA readout
# Sequence of Nuclear receptor subfamily 4 group A member 2 (Homo sapiens) (P43354 whole entry, looked up, the tested form may be a part): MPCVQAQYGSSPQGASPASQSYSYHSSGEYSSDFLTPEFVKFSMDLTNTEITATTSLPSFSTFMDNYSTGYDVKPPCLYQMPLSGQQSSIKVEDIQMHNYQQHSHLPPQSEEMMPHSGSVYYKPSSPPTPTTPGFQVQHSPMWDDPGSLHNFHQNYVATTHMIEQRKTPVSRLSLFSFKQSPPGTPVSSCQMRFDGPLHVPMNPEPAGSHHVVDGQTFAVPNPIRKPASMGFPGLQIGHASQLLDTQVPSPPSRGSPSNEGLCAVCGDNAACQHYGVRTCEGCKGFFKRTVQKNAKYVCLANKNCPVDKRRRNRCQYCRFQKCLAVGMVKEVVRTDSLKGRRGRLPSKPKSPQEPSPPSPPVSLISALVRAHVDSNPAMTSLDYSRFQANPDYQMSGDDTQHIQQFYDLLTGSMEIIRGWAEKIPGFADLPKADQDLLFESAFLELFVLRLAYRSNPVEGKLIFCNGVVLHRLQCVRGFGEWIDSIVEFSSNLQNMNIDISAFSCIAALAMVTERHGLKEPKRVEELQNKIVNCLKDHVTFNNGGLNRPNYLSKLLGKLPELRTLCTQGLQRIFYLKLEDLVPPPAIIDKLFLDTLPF
# Procedure, shortened: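 Read-out: reporter mRNA induction by RT-PCR plus capillary electrophoresis with fluorescence detection, after 24 h dosing of transfected HepG2 cells. Exogenous NR-Gal4 chimera activity drives GAL4-UAS reporter; activity fitted upward versus DMSO.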
# [7] = molecular target: Transcriptional activator Myb (Homo sapiens) (UniProt P10242); test: ATG_Myb_CIS: Attagene CIS-FACTORIAL HepG2 Assay for human Myeloblastosis (Myb) Proto-Oncogene Transcription Factor (AID 2282986); conditions: HepG2 Attagene CIS-FACTORIAL Myb reporter transcription; actives raise or lower the signal
# Sequence of Transcriptional activator Myb (Homo sapiens) (P10242 whole entry, looked up): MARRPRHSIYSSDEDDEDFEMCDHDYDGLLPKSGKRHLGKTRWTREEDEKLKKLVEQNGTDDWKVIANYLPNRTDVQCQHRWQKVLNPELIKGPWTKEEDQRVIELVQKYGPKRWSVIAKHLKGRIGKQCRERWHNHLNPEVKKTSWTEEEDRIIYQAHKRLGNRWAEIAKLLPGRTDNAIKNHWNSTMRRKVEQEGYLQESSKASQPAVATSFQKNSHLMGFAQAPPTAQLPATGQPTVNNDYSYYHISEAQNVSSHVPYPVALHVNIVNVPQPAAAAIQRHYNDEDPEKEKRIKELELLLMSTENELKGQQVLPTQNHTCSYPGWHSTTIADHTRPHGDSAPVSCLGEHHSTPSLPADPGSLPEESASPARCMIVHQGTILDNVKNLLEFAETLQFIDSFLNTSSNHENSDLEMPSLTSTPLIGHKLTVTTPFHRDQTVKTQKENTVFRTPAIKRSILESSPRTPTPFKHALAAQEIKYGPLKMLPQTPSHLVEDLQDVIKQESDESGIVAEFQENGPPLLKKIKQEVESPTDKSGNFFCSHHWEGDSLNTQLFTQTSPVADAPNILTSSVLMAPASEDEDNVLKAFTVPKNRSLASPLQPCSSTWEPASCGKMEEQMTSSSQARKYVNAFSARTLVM
# Procedure, shortened: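 Fluorescence signals from capillary electrophoresis of RT-PCR-amplified reporter cDNA give the read-out. Cells: HepG2 transfected with multiple cis-regulated reporter units. Exposure lasts 24 hours; DMSO defines baseline for gain or loss of signal.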
# [8] = molecular target: Nuclear respiratory factor 1 (Homo sapiens) (UniProt Q16656); test: ATG_NRF1_CIS: Attagene CIS-FACTORIAL HepG2 Assay for human Nuclear Respiratory Factor 1 (NRF1) Orphan Gene (AID 2282987); conditions: HepG2 NRF1 cis-element reporter, Attagene multiplex; actives raise or lower the signal
# Sequence of Nuclear respiratory factor 1 (Homo sapiens) (Q16656 whole entry, looked up): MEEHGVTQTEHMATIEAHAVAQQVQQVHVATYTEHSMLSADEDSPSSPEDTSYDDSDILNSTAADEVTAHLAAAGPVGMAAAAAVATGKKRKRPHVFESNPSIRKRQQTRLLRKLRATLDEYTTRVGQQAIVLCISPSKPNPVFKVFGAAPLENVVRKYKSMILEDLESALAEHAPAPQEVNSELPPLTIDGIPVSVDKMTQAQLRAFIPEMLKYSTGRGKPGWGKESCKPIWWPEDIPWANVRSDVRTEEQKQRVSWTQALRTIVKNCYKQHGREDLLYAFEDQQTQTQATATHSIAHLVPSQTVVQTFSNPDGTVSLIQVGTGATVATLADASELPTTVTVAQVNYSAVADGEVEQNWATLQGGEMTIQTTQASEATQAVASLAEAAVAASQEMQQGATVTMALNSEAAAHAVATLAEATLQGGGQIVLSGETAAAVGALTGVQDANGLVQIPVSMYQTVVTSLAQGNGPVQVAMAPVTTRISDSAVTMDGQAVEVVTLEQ
# Procedure, shortened: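 Transcriptional reporter readout, one component of a 52-endpoint multiplexed HepG2 panel. Exposure 24 h; mRNA detected via RT-PCR and fluorescent capillary electrophoresis; fitting in both directions against DMSO.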
# [9] = ATG_NFI_CIS: Attagene CIS-FACTORIAL HepG2 Assay for human Nuclear Factor I (NFI) (AID 2282989); conditions: HepG2 cis-regulatory reporter, NFI response element transcription; actives raise or lower the signal
# Procedure, shortened: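 HepG2 cells transiently transfected with cis-element-driven multiplexed reporter transcription units, dosed for 24 h. Reporter mRNA quantified by RT-PCR, fluorescent labelling, HpaI digestion and capillary electrophoresis; bidirectional fit versus DMSO baseline.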
# [10] = molecular target: Myc proto-oncogene protein (Homo sapiens) (UniProt P01106); test: ATG_Myc_CIS: Attagene CIS-FACTORIAL HepG2 Assay for human Myelocytomatosis (Myc) Proto-Oncogene Transcription Factor (AID 2282990); conditions: HepG2, Attagene cis-reporter transcription factor activity; actives raise or lower the signal
# Procedure, shortened: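 Transiently transfected HepG2 cells bearing cis-promoter reporter units for endogenous transcription factors; 24 h exposure. Reporter mRNA measured by RT-PCR, 6-FAM primer extension, HpaI cut and capillary electrophoresis; bidirectional fit relative to DMSO.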
# [11] = molecular target: Oxysterols receptor LXR-alpha (Homo sapiens) (UniProt Q13133); test: ATG_LXRa_TRANS: Attagene TRANS-FACTORIAL HepG2 Assay for human Liver X Receptor alpha (LXRa) (AID 2282980; active = hit-call score of the fitted dose curve at least 0.9, where 1 is the maximum); conditions: HepG2 Attagene TRANS reporter, LXRa transactivation
# Sequence of Oxysterols receptor LXR-alpha (Homo sapiens) (Q13133 whole entry, looked up, the tested form may be a part): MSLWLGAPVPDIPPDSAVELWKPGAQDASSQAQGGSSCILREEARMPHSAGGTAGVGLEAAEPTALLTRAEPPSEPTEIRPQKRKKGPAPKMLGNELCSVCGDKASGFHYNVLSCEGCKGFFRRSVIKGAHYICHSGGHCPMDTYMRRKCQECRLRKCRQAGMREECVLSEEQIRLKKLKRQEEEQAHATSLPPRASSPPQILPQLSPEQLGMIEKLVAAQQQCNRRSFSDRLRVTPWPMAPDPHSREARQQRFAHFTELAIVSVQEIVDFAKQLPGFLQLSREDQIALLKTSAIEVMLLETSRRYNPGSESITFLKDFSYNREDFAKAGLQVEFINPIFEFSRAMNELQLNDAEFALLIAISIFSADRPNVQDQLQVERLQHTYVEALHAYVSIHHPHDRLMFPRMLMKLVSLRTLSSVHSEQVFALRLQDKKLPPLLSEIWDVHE
# Procedure, shortened: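 HepG2 cells transiently transfected with GAL4-UAS reporter units for chimeric NR-Gal4 proteins, exposed to chemicals for 24 h. Reporter mRNA quantified by RT-PCR and capillary electrophoresis; gain of signal fitted relative to DMSO.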
# [12] = ATG_NF_kB_CIS: Attagene CIS-FACTORIAL HepG2 Assay for human Nuclear Factor Kappa B (NF-kB) (AID 2282991); conditions: HepG2 Attagene cis-factorial NF-kB reporter mRNA; actives raise or lower the signal
# Procedure, shortened: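 HepG2, transient multi-reporter transfection, cis promoter elements (endogenous TFs). 24 h exposure. Total RNA → RT → PCR → 6-FAM label → HpaI → CE. Gain/loss vs DMSO.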
# [13] = ATG_NRF2_ARE_CIS: Attagene CIS-FACTORIAL HepG2 Assay for human Nuclear Factor Erythroid 2 Related Factor 2 (NFR2) response to Antioxidant Response Elements (ARE) (AID 2282992); conditions: HepG2 Attagene ARE/NRF2 reporter, transcription factor activity; actives raise or lower the signal;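 as to AC50: reporter mRNA level measured by RT-PCR and capillary electrophoresis fluorescence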
# Procedure, shortened: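 Readout: reporter mRNA quantified by RT-PCR plus FAM-labelled primer extension, HpaI digestion and capillary electrophoresis, 24 h after dosing transfected HepG2 cells. Gain or loss of signal is fitted bidirectionally against DMSO baseline.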
# [14] = molecular target: Glucocorticoid receptor (Homo sapiens) (UniProt P04150); test: ATG_GR_TRANS: Attagene TRANS-FACTORIAL HepG2 Assay for human Glucocorticoid Receptor (GR) (AID 2282978; active = hit-call score of the fitted dose curve at least 0.9, where 1 is the maximum;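 also: activators score as hits since higher reporter transcript over DMSO is fitted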); conditions: HepG2 Attagene TRANS GR reporter, mRNA transcription
# Sequence of Glucocorticoid receptor (Homo sapiens) (P04150 whole entry, looked up, the tested form may be a part): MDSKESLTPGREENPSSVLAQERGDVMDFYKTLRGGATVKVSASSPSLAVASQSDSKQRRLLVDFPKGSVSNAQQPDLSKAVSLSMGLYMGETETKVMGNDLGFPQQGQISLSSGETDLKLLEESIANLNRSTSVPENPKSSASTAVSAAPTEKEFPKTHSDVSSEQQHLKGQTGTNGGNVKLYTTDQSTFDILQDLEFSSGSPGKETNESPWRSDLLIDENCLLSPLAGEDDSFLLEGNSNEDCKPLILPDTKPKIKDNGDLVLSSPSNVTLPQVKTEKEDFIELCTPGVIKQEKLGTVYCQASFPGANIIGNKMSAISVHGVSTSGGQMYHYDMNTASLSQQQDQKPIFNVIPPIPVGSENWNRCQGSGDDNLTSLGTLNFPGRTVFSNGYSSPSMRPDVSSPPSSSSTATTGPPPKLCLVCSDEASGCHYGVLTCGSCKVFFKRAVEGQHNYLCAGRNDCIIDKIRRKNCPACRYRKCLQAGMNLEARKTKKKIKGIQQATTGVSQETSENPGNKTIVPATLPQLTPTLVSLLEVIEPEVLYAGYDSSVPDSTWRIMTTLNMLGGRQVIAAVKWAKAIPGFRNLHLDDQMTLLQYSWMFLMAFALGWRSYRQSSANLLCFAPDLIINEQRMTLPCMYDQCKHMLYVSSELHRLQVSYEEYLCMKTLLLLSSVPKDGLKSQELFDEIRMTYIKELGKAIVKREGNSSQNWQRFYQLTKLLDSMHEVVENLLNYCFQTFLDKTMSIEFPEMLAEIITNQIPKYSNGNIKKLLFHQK
# Procedure, shortened: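 Measurement of GAL4-UAS-driven reporter mRNA in human HepG2 liver cells 24 h post-dosing, using RT-PCR with fluorescent labelling and capillary electrophoresis; the transfected constructs report exogenous NR-GAL4 chimera activity, fitted upward against DMSO.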
# [15] = molecular target: Bile acid receptor (Homo sapiens) (UniProt Q96RI1); test: ATG_FXR_TRANS: Attagene TRANS-FACTORIAL HepG2 Assay for Farnesoid X Receptor (FXR) (AID 2282979; active = hit-call score of the fitted dose curve at least 0.9, where 1 is the maximum;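 also: hits raise reporter mRNA above DMSO so AC50 marks FXR activation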); conditions: HepG2 Attagene TRANS FXR-GAL4 reporter transcription
# Sequence of Bile acid receptor (Homo sapiens) (Q96RI1 whole entry, looked up, the tested form may be a part): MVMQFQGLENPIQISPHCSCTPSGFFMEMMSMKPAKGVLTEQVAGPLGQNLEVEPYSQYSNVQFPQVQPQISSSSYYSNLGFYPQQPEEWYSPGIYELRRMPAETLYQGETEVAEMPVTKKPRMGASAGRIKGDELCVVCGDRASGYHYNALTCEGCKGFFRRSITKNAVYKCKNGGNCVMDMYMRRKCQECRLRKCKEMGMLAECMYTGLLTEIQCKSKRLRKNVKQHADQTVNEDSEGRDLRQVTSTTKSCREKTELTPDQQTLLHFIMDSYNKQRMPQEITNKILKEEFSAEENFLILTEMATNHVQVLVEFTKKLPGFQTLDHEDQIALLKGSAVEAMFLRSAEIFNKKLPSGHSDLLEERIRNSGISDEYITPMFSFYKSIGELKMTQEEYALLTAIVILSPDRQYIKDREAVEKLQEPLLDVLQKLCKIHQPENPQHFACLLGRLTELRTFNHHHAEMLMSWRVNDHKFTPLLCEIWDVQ
# Procedure, shortened: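 HepG2 cells were transiently transfected with GAL4-UAS reporters driven by chimeric NR-Gal4 proteins and dosed for 24 h. Reporter mRNA was quantified by RT-PCR, fluorescent labelling, HpaI digestion and capillary electrophoresis, with gain of signal scored versus DMSO.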
smiles,measurement,setting,value
CC1CC(=O)O1 (stereo not drawn),outcome,[1],inactive
same,outcome,[2],inactive
same,outcome,[3],inactive
same,outcome,[4],inactive
same,outcome,[5],inactive
same,outcome,[6],inactive
same,outcome,[7],inactive
same,outcome,[8],inactive
same,outcome,[9],inactive
same,outcome,[10],inactive
CC1(C)[C@H](/C=C2\CCSC2=O)[C@@H]1C(=O)OCc1coc(Cc2ccccc2)c1,outcome,[1],inactive
same,outcome,[11],inactive
same,outcome,[3],inactive
same,outcome,[5],inactive
same,outcome,[6],inactive
same,outcome,[7],inactive
same,outcome,[8],inactive
same,outcome,[9],inactive
same,outcome,[10],inactive
same,outcome,[12],inactive
same,AC50,[13],35.8 µM (active)
OCC(c1ccc(Cl)cc1)c1ccc(Cl)cc1,AC50,[1],56.3 µM (active)
same,outcome,[14],inactive
same,outcome,[15],inactive
same,outcome,[3],inactive
same,outcome,[4],inactive
same,outcome,[5],inactive
same,AC50,[6],46.3 µM (active)
same,outcome,[7],inactive
same,outcome,[8],inactive
same,outcome,[9],inactive
same,outcome,[10],inactive
same,AC50,[13],43.6 µM (active)
Nc1cccnc1,outcome,[1],inactive
same,outcome,[3],inactive
same,outcome,[5],inactive
same,outcome,[6],inactive
same,outcome,[7],inactive
same,outcome,[8],inactive
same,outcome,[9],inactive
same,outcome,[10],inactive
same,outcome,[12],inactive
same,outcome,[13],inactive
Cc1cccc(C)c1NC(=O)CN1CCCC1=O,outcome,[1],inactive
same,outcome,[15],inactive
same,outcome,[11],inactive
same,outcome,[4],inactive
same,outcome,[7],inactive
same,outcome,[8],inactive
same,outcome,[9],inactive
same,outcome,[10],inactive
same,outcome,[12],inactive
CC(C)N(C(=O)CCl)c1ccccc1,AC50,[1],47.9 µM (active)
same,outcome,[14],inactive
same,outcome,[2],inactive
same,outcome,[4],inactive
same,AC50,[6],149 µM (active)
same,AC50,[7],8.16 µM (active)
same,AC50,[8],49.1 µM (active)
same,AC50,[9],24.3 µM (active)
same,outcome,[10],inactive
same,AC50,[13],2.75 µM (active)
O=C(NC(=O)c1c(F)cccc1F)Nc1cc(Cl)c(OC(F)(F)C(F)C(F)(F)F)cc1Cl (stereo not drawn),outcome,[1],inactive
same,outcome,[11],inactive
same,AC50,[2],49.9 µM (active)
same,outcome,[3],inactive
same,outcome,[5],inactive
same,outcome,[7],inactive
same,outcome,[8],inactive
same,outcome,[10],inactive
same,outcome,[12],inactive
same,AC50,[13],73 µM (active)
ClCc1ccccc1CCl,AC50,[1],12.6 µM (active)
same,outcome,[11],inactive
same,outcome,[3],inactive
same,outcome,[4],inactive
same,outcome,[6],inactive
same,outcome,[7],inactive
same,outcome,[8],inactive
same,outcome,[9],inactive
same,AC50,[10],33.4 µM (active)
same,AC50,[12],25.1 µM (active)
same,AC50,[13],8.19 µM (active)
CC(C)(c1ccc(O)c(-c2ccccc2)c1)c1ccc(O)c(-c2ccccc2)c1,AC50,[1],4.92 µM (active)
same,outcome,[14],inactive
same,outcome,[15],inactive
same,outcome,[4],inactive
same,outcome,[5],inactive
same,outcome,[6],inactive
same,outcome,[8],inactive
same,outcome,[9],inactive
same,outcome,[10],inactive
same,outcome,[12],inactive
COC(=O)c1cc(Oc2ccc(Cl)cc2Cl)ccc1[N+](=O)[O-],outcome,[1],inactive
same,outcome,[15],inactive
same,outcome,[11],inactive
same,outcome,[2],inactive
same,outcome,[3],inactive
same,outcome,[5],inactive
same,AC50,[6],32.3 µM (active)
same,outcome,[7],inactive
same,outcome,[8],inactive
same,outcome,[9],inactive
same,outcome,[10],inactive
same,outcome,[12],inactive
same,AC50,[13],56.8 µM (active)
CC(C)(c1ccccc1)c1cc(-n2nc3ccccc3n2)c(O)c(C(C)(C)c2ccccc2)c1,outcome,[1],inactive
same,outcome,[11],inactive
same,outcome,[2],inactive
same,outcome,[7],inactive
same,outcome,[8],inactive
same,outcome,[10],inactive
same,outcome,[12],inactive
same,outcome,[13],inactive
CCCCCCCCCCCCN(C)C,AC50,[1],53.9 µM (active)
same,outcome,[14],inactive
same,outcome,[11],inactive
same,outcome,[2],inactive
same,outcome,[4],inactive
same,outcome,[7],inactive
same,AC50,[8],54.2 µM (active)
same,AC50,[9],57.2 µM (active)
same,AC50,[10],50.9 µM (active)
same,AC50,[13],46.9 µM (active)
c1ccc2c(c1)Oc1ccccc1O2,outcome,[1],inactive
same,outcome,[4],inactive
same,outcome,[7],inactive
same,outcome,[8],inactive
same,outcome,[9],inactive
same,outcome,[10],inactive
same,AC50,[13],35.4 µM (active)
NC(=O)CCl,outcome,[1],inactive
same,outcome,[11],inactive
same,outcome,[2],inactive
same,outcome,[3],inactive
same,outcome,[4],inactive
same,outcome,[5],inactive
same,outcome,[6],inactive
same,outcome,[8],inactive
same,outcome,[9],inactive
same,outcome,[10],inactive
same,AC50,[13],78.2 µM (active)
CCOC(=O)CC(=O)CCl,AC50,[1],23.6 µM (active)
same,outcome,[11],inactive
same,outcome,[3],inactive
same,outcome,[4],inactive
same,outcome,[6],inactive
same,outcome,[7],inactive
same,outcome,[8],inactive
same,outcome,[9],inactive
same,outcome,[10],inactive
same,AC50,[12],56.8 µM (active)
same,AC50,[13],181 µM (active)
N#CCC#N,outcome,[1],inactive
same,outcome,[14],inactive
same,outcome,[2],inactive
same,outcome,[3],inactive
same,outcome,[4],inactive
same,outcome,[6],inactive
same,outcome,[7],inactive
same,outcome,[8],inactive
same,outcome,[9],inactive
same,outcome,[10],inactive
same,outcome,[12],inactive
Nc1ccc(-c2ccccc2)cc1,outcome,[1],inactive
same,outcome,[4],inactive
same,outcome,[5],inactive
same,outcome,[6],inactive
same,outcome,[7],inactive
same,outcome,[8],inactive
same,outcome,[10],inactive
same,outcome,[12],inactive
same,AC50,[13],32 µM (active)
